# Data published in PubChem BioAssay (Tox21).
# Where “and” joins values, the source holds several entries; their conditions need not be identical. Identical values can stand only once. Inconclusive results are not listed. Entries that show only a call come without a potency. Some structures have more than one record in an assay (separate samples or runs), and their calls can disagree. Calls of active or inactive are those of the source. Unless noted, calls follow the shape of the dose curve; as a rule, active = well fitted curve in the direction sought with a large enough effect in the repeat runs; inconclusive = weak or mixed curves; inactive = no such curve, though single readings can be large; an effect the other way counts as inactive or inconclusive.
# What was measured:
# [1] = qHTS assay to identify small molecule agonists of the constitutive androstane receptor (CAR) signaling pathway - cell viability counter screen (AID 1224836); also: nearly all actives have a fitted effect of over 45% in size; also: potency is read from the fitted curve at half-maximal effect
# In short: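 Cells were seeded and incubated 4 hrs. Compounds were added across 15 concentrations together with PK11195 at 0.75 uM final. Plates were incubated 23 hrs at 37 C. CellTiter-Fluor was added and fluorescence measured.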
# [2] = qHTS assay to identify small molecule antagonists of the constitutive androstane receptor (CAR) signaling pathway - cell viability counter screen (AID 1224837); also: nearly all actives have a fitted effect of over 45% in size; also: potency is read from the fitted curve at half-maximal effect
# In short: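 HepG2-CYP2B6-hCAR cells, 2500/well, 4 hr pre-incubation; compound titration, 15 conc.; CITCO 50 nM final; 23 hr, 37 C/5% CO2; CellTiter-Fluor, fluorescence intensity.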
# [3] = biological target: Nuclear receptor subfamily 1 group I member 3 (Homo sapiens) (UniProt Q14994); assay: qHTS assay to identify small molecule antagonists of the constitutive androstane receptor (CAR) signaling pathway (AID 1224838);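 also: HepG2 cells stably expressing hCAR with CYP2B6 luciferase reporter stimulated by CITCO; nearly all actives have a fitted effect of over 40% in size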; also: potency is read from the fitted curve at half-maximal effect
# In short: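 HepG2-CYP2B6-hCAR cells; 4 h pre-incubation; cpd (15 conc) + CITCO 50 nM final; 24 h, 37 C/5% CO2; ONE-Glo, luminescence.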
# [4] = biological target: Nuclear receptor subfamily 1 group I member 3 (Homo sapiens) (UniProt Q14994); assay: qHTS assay to identify small molecule agonists of the constitutive androstane receptor (CAR) signaling pathway (AID 1224839); also: nearly all actives have a fitted effect of over 15% in size; also: potency is read from the fitted curve at half-maximal effect;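 as to activation: HepG2 cells stably carrying human CAR and a CYP2B6 luciferase reporter; series mostly up to about 92 µM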
# In short: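 Cells were plated and incubated 4 hrs, then dosed with compounds at 15 concentrations. PK11195 was added to 0.75 uM final. After 24 hrs at 37 C, luciferase luminescence was measured.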
# [5] = qHTS assay to identify small molecule antagonists of the estrogen related receptor signaling pathway with the pleiotropic PPARgamma coactivator (PGC) from Tox21 10K library - cell viability counter screen (AID 1224840; active = well fitted cell-killing curve with a large enough effect in the repeat runs, not every such curve was filed as active; also: nearly all actives have a fitted effect of over 40% in size; also: potency is read from the fitted curve at half-maximal effect)
# In short: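 PGC/ERR cells, 2,000/well; 6 h pre-incubation 37 C/5% CO2; cpd in DMSO via pin tool; 17.5 h 37 C; CellTiter-Fluor, 30 min; fluorescence.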
# [6] = qHTS assay to identify small molecule antagonists of the estrogen related receptor signaling pathway with the pleiotropic PPARgamma coactivator (PGC) from Tox21 10K library (AID 1224841; call rule not given here; also: actives are mostly falling curves and most rising ones were filed inactive; nearly all actives have a fitted effect of over 50% in size; also: potency is read from the fitted curve at half-maximal effect)
# In short: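 PGC/ERR cell line, 2,000 cells/well; 6 h pre-incubation 37 C/5% CO2; compounds (DMSO) pinned in; 18 h, 37 C; One-Glo, 30 min RT; luminescence.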
# [7] = qHTS assay to identify small molecule agonists of the estrogen related receptor signaling pathway with the pleiotropic PPARgamma coactivator (PGC) from Tox21 10K library (AID 1224842); also: nearly all actives have a fitted effect of over 15% in size
# In short: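 PGC/ERR reporter cell line, 2,000 cells per well, incubated 6 h at 37 C before 23 nL compound in DMSO was added. After 18 h at 37 C, One-Glo luminescence read following 30 min at room temperature.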
# [8] = biological target: Thyrotropin receptor (Homo sapiens) (UniProt P16473); assay: qHTS assay to identify small molecule agonists of the thyroid stimulating hormone receptor (TSHR) signaling pathway (AID 1224843; calls by dose curve; also: nearly all actives have a fitted effect of over 45% in size; also: potency is read from the fitted curve at half-maximal effect)
# In short: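 TSHR-HEK293 cells in agonist mode, 30 min room-temperature step, then cAMP measured by competitive HTRF (cAMP-d2 with anti-cAMP cryptate) after 1 h at room temperature. Tested at 15 concentrations in triplicate.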
# [9] = qHTS assay to identify small molecule agonists of the hypoxia (HIF-1) signaling pathway - cell viability counter screen (AID 1224844; calls by dose curve; also: nearly all actives have a fitted effect of over 50% in size; also: potency is read from the fitted curve at half-maximal effect)
# In short: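 ME-180 HRE-bla cells, 2,000/well, 0.5% dialyzed FBS; 5 hr settle, 17 hr compound at 37C/5% CO2; CCF4-AM reporter read first, then CellTiter-Glo luminescence after 30 min RT.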
# [10] = qHTS assay to identify small molecule agonists of H2AX (AID 1224845; active = well fitted activation curve with a large enough effect in the signal ratio in the repeat runs, not every such curve was filed as active; the % refers to the signal ratio; also: potency is read from the fitted curve at half-maximal effect)
# In short: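 Wild-type CHO-K1 cells, plated overnight, exposed 3hr at 37C to 15 concentrations (0.76% DMSO final). Lysed, then HTRF anti-pH2AX (S139) cryptate and anti-H2AX-d2 antibodies, 24 hr room temperature; 665/620 nm emission read.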
# Sequence of Thyrotropin receptor (Homo sapiens) (P16473 whole entry, looked up): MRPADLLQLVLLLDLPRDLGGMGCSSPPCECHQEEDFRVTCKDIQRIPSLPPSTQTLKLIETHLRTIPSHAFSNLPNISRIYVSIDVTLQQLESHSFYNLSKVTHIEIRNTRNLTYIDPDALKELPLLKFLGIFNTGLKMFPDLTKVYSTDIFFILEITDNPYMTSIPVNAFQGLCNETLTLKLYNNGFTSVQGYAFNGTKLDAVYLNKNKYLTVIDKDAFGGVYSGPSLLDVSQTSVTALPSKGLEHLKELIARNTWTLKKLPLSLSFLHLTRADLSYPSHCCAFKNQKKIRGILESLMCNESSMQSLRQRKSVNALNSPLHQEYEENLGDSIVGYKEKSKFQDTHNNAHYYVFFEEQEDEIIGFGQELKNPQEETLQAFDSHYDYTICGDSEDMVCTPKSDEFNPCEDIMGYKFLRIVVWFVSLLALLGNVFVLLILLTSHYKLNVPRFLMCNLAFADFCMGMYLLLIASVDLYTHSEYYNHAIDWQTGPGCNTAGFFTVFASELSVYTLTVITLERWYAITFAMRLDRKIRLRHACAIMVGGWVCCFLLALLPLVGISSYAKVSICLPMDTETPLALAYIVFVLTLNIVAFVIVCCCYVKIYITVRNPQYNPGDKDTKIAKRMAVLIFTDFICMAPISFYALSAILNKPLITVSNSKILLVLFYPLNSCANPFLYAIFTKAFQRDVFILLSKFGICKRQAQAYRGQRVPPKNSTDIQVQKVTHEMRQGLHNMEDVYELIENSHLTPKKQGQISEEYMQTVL
# Sequence of Nuclear receptor subfamily 1 group I member 3 (Homo sapiens) (Q14994 whole entry, looked up): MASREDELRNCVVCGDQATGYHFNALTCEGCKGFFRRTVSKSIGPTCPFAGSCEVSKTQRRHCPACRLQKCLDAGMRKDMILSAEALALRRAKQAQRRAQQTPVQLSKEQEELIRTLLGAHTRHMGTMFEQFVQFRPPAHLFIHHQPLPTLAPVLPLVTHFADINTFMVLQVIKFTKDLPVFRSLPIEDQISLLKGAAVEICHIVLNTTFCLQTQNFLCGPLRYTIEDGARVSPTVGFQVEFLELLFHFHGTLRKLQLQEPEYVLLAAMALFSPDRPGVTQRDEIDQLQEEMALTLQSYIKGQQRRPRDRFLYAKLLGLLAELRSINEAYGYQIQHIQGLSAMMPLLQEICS
Compound,Potency [1],Potency [2],Potency [3],Potency [4],Potency [5],Potency [6],Potency [7],Potency [8],Potency [9],Potency [10]
Cc1ccc(OP(=O)(Oc2ccccc2)Oc2ccccc2)cc1,inactive,inactive,inactive,17.5 µM (active),inactive,24.7 µM (active),inactive,15.6 µM (active),inactive,inactive
CCOCn1c(-c2ccc(Cl)cc2)c(C#N)c(Br)c1C(F)(F)F,4.33 µM (active),4.33 µM (active),4.86 µM (active),inactive,5.45 µM (active),–,–,–,–,–
CC(C)(O)c1cnn2c(-c3ccc(F)c(-c4c(F)cccc4C#N)c3)cnc2n1,inactive,inactive,inactive,inactive,inactive,–,inactive,inactive,54.9 µM (active),–
ClC1=C(Cl)[C@]2(Cl)[C@@H]3[C@@H](Cl)[C@H](Cl)C[C@@H]3[C@@]1(Cl)C2(Cl)Cl,inactive,inactive,inactive,inactive,inactive,inactive,inactive,–,inactive,inactive
Cc1ccc(CCl)cc1,inactive,inactive,inactive,inactive,inactive,inactive,inactive,inactive,inactive,inactive
CC(c1ccc(O)cc1)c1ccc(O)cc1,inactive,inactive,inactive,51.1 µM (active) and 30.6 µM (active),inactive,inactive,inactive,inactive,inactive,inactive and 56.6 µM (active)
Oc1cccc(-c2ccccc2)c1,inactive,inactive,inactive,54.5 µM (active),inactive,inactive,inactive,inactive,inactive,inactive
ClC1=C(Cl)C2(Cl)C3C(Cl)C(Cl)CC3C1(Cl)C2(Cl)Cl (stereo unspecified),inactive,inactive,inactive,3.05 µM (active) and 15.4 µM (active),61.1 µM (active),60.9 µM (active) and 43.3 µM (active),inactive,–,21.8 µM (active),100 µM (active) and 89.8 µM (active)
COc1cccc2c1C(=O)c1c(O)c3c(c(O)c1C2=O)C[C@@](O)(C(=O)CO)CC3OC1CC(N2CCOC(OC)C2)C(O)C(C)O1 (stereo partly specified),0.119 µM (active),0.106 µM (active),0.0298 µM (active),inactive,inactive,0.266 µM (active),inactive,inactive,–,–
CC1(C)CN=C(NN=C(/C=C/c2ccc(C(F)(F)F)cc2)/C=C/c2ccc(C(F)(F)F)cc2)NC1,24.3 µM (active),21.7 µM (active),19.3 µM (active),inactive,17.2 µM (active),27.3 µM (active),inactive,inactive,21.9 µM (active),inactive
C=COCCCl,inactive,inactive,inactive,inactive,inactive,inactive,inactive,inactive,inactive,inactive
C[C@]12CC[C@@H]3c4ccc(OC(=O)N(CCCl)CCCl)cc4CC[C@H]3[C@@H]1CC[C@@H]2O,inactive,inactive,inactive,inactive,inactive,–,inactive,inactive,inactive,inactive
O=c1c(C2CC(c3ccc(-c4ccc(Br)cc4)cc3)Cc3ccccc32)c(O)sc2ccccc12 (stereo unspecified),inactive,inactive,inactive,inactive,inactive,11.9 µM (active),inactive,inactive,15.1 µM (active),–
Clc1ccc(C(Cl)(Cl)Cl)c(Cl)c1,inactive,inactive,inactive,inactive,inactive,61.6 µM (active),inactive,inactive,–,inactive
CC[C@H](C)[C@H]1O[C@]2(C=C[C@@H]1C)C[C@@H]1C[C@@H](C/C=C(\C)[C@@H](O[C@H]3C[C@H](OC)[C@@H](O[C@H]4C[C@H](OC)[C@@H](O)[C@H](C)O4)[C@H](C)O3)[C@@H](C)/C=C/C=C3\CO[C@@H]4[C@H](O)C(C)=C[C@@H](C(=O)O1)[C@]34O)O2,32.2 µM (active),32.2 µM (active),40.5 µM (active),inactive,28.7 µM (active),7.2 µM (active),inactive,–,28.9 µM (active),inactive
N#CSCSC#N,44.2 µM (active) and 48.1 µM (active),27.9 µM (active) and 27 µM (active),19.8 µM (active) and 24.1 µM (active),inactive,55.7 µM (active) and 53.9 µM (active),inactive,inactive,–,17.8 µM (active) and 8.62 µM (active),15.8 µM (active)
Nc1ccccc1C(=O)OC/C=C/c1ccccc1,inactive,inactive,inactive,48.7 µM (active),inactive,–,–,inactive,–,–
CN(C)C1CSSSC1,inactive,inactive,inactive,inactive,inactive,–,inactive,–,inactive,inactive
CC(=O)c1ccc(-c2ccccc2)cc1,inactive,inactive,inactive,48.6 µM (active),inactive,–,–,inactive,inactive,inactive
CC(C)CCCCCOC(=O)c1ccccc1C(=O)OCCCCCC(C)C,inactive,inactive,inactive,inactive,inactive,–,–,inactive,inactive,inactive
Oc1ccccc1Br,inactive,inactive,inactive,inactive,inactive,–,–,–,inactive,inactive
